Screens as filed in PubChem BioAssay.
Mtb UGM inh: Mtb UDP-galactopyranose mutase inhibition | P9WIQ1 | purified UGM, fluorescence polarization probe displacement | inhibition, % at 10 µM | hit rate 0.06% among 320,000; in the data active means inhibition above about 10%, passing the limit was not always enough; inconclusive means no clear call, values can overlap the other calls
Rv3671c inh: inhibits the M. tuberculosis serine protease Rv3671c. P9WHR9. inhibition, % at 5.96 µM. hit rate 0.048% among 320,000. AID 2606; in the data active means inhibition above about 38%;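 further: extracellular domain of Rv3671c used as enzyme; 0% = enzyme with DMSO and 100% = no enzyme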
Target sequence (P9WHR9 whole entry, looked up, the tested form may be a part): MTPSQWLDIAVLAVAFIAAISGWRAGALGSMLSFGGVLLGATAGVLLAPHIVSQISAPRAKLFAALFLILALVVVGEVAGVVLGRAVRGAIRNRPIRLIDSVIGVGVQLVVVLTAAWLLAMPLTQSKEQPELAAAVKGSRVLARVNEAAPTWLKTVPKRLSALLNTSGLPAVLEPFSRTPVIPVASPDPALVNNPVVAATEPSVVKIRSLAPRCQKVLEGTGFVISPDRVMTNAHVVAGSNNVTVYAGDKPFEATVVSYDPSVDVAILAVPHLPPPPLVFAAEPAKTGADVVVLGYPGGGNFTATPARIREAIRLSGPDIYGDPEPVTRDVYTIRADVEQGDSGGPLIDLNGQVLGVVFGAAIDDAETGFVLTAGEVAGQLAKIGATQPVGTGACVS
SSB-PriA inh: K. pneumoniae PriA-SSBct interaction inhibition | inhibition, % at 33 µM | hit rate 0.6% among 430,000 | AlphaScreen SSBct-PriA binding, biotinylated peptide; in the data active means inhibition mostly above about 37%, no sharp cut-off; inactive means mostly below about 20%;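 further: plate controls were negative control peptide for no effect and reference peptide for full effect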
RecA splice inh: blocks M. tuberculosis RecA intein splicing. P9WHJ3. cell-free RecA intein splicing, fluorescence. inhibition, % (no concentration beside the values). hit rate 0.75% among 290,000. AID 2221; in the data active means inhibition above about 30%; inconclusive means no clear call, values can overlap the other calls;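 further: 0% = vehicle wells and 100% = reference inhibitor control wells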
Mtb betalactam: beta-lactam sensitization of Mtb H37Rv | AID 434955 | M. tuberculosis H37Rv growth with meropenem, percent inhibition | hit rate 0.27% among 330,000 | inhibition, % at 25 µM; call rule not given here;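 further: growth measured after seven days incubation then overnight dye step; 0% = bacteria only wells and 100% = bacteria with antibiotic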
* marks the source's active call; other numbers are inactive results; i = inactive; ? = inconclusive; · = not tested or not shown; + = active, no number; ! = a repeat was not active. Rows were chosen to be rich in hits. Some 1.1% of all compounds tested hit in one or more screens of this group.

SMILES	Mtb UGM inh	Rv3671c inh	SSB-PriA inh	RecA splice inh	Mtb betalactam
O=C(C/C=C/c1cccc(Br)c1)c1ccc(Br)cc1	·	·	-8	·	·
O=C(CSc1ncnc2c1nnn2Cc1ccccc1F)N1CCN(c2ccccc2)CC1	·	·	0	43*	·
O=C(c1ccco1)N1CCCSCC1CN1CCCC1 (stereo unspecified)	·	·	12	·	·
O=C(CCN1C(=O)/C(=C\c2ccccc2F)SC1=S)Nc1ccc(C(=O)O)c(O)c1	9	-10	·	32*	32
CC/C(=C\c1ccc(N(C)C)cc1)c1ccncc1	·	·	49*	·	·
Cn1cc(C(c2ccccn2)c2cn(C)c3ccccc23)c2ccccc21	-1	6	50*	0	-3
Cc1ccc(NC(=O)NCCn2ccnc2-c2ncccn2)cc1C	·	·	97*	·	·
CC(/C=C/c1ccc2c(c1)OCO2)=NNC(=O)c1ccc(C)nc1	·	·	8	·	·
O=C1N=NC2=C1c1c3ccccc3c(O)n1CC2	1	-7	0	56*	4
O=C(N/N=C\c1ccc(-c2ccccc2[N+](=O)[O-])o1)C1COc2cc3ccccc3cc2O1 (stereo unspecified)	2	-40	·	13	-3
CCOc1ccc(-c2[nH]ncc2-c2nc(-c3cccs3)no2)cc1Cl	·	·	4	·	·
CC(C)(C)c1cc[n+](C2=C([O-])c3ccccc3C(=O)C2=NS(=O)(=O)c2cccs2)cc1	·	·	6	·	·
O=C(C1CC1(c1ccccc1)c1ccccc1)N1CCOCC1 (stereo unspecified)	-2	-2	55*	2	-8
Cn1cnc([N+](=O)[O-])c1NC(C)(C)C	-1	0	-19	0	-3
Cc1cccc(-n2ccnc2SCC(=O)Nc2ccc([N+](=O)[O-])cc2)c1C	·	·	51*	·	·
O=C(N/N=C/c1ccc([N+](=O)[O-])o1)c1ccccc1NS(=O)(=O)c1cccs1	1	5	i	40*	99
CC(=O)Nc1cccc(C(=O)N/N=C/c2cccnc2)c1	2	8	·	-3	-1
CC[n+]1c(/C=C/C=C/c2ccc(N(C)C)cc2)sc2ccccc21	0	-81	61*	-3	1
CCCN1CCCc2cc(CCNC(=O)C(=O)Nc3c(C)cccc3C)ccc21	·	·	35	·	·
Fc1ccc(-c2nc(=S)c3c([nH]2)Oc2ccc(Br)cc2C3)cc1	·	·	-2	·	·
COc1ccc(-c2cc(=Nc3ccccc3)c3cc(C)ccc3o2)cc1	0	1	29	14	15
O=[N+]([O-])c1cc(F)c2cccnc2c1O	-2	-90	-10	7	78
CCCCOc1ccc(NC(=O)NCc2cc(C)oc2C)cc1	·	·	-13	·	·
COc1ccc(C)cc1Nc1n[n+](-c2ccccc2)c(-c2ccc(NC(C)=O)cc2)s1	-3	-4	47*	1	18
O=C(NCC1CCN(c2nc3ccccc3o2)CC1)c1c(F)cccc1Cl	·	·	-7	·	·
SMILES	Mtb UGM inh	Rv3671c inh	SSB-PriA inh	RecA splice inh	Mtb betalactam
CN1CCN(c2ccc([N+](=O)[O-])c3cccnc23)CC1	-1	-3	26	4	-9
COc1ccc(Cl)cc1C(=O)NCCc1nc(C2CC2)cc(C(F)(F)F)n1	·	·	-14	·	·
CCS(=O)(=O)c1ccccc1C(=O)Nc1nc(-c2ccccn2)cs1	·	·	-5	·	·
O=[N+]([O-])c1ccc(N2CCCC2)cc1N1CCN(c2ccccc2)CC1	·	·	84*	·	·
Cc1ccc(NC(=O)c2ccc(OC(=O)c3ccco3)cc2)cc1	0	-8	-13	2	4
COc1ccc(OC)c(Nc2nc(CC(=O)NCCc3c[nH]c4ccccc34)cs2)c1	·	·	16*	·	·
CS(=O)(=O)c1ccc(CC(=O)Nc2nc(-c3ccccn3)cs2)cc1	·	·	75*	·	·
O=C(N/N=C/c1cccc2cccnc12)c1ccncc1	·	·	+	·	·
C=C1Nc2ccccc2N(CC(=O)Nc2nc(-c3ccccn3)cs2)C1=O	·	·	57	·	·
Cc1ccc(OCc2nc(C#N)c(N3CCCCC3)o2)cc1	-1	-3	45*	2	-12
CN1CCN(C(=O)CN(Cc2ccccc2)S(C)(=O)=O)CC1	-2	5	-14	·	-13
Cc1ccc(-c2nc3cnccn3c2Nc2ccc3c(c2)OCO3)cc1	-2	-6	38*	9	3
CCCc1cc(=O)oc2cc(C)cc(OCc3nn[nH]n3)c12	-1	4	-25	0	-11
CCc1ccc(NSc2ccccc2[N+](=O)[O-])cc1	2	1	65*	20	36
Cc1noc(C)c1S(=O)(=O)NC1CCC(Oc2ncc(F)cn2)CC1 (stereo unspecified)	·	·	-13	·	·
O=C(Cc1csc2nc(-c3ccccc3)cn12)Nc1ccc2c(c1)OCCO2	·	·	44*	·	·
Cc1ccc(NC(=O)C(=O)c2c[nH]c3ccccc23)cc1	0	·	-4	0	7
Nc1nn(S(=O)(=O)c2cccc3nsnc23)cc1-c1ccc(Br)cc1	0	-3	42*	-5	-3
O=C(COc1cc(Cl)c(Cl)cc1Cl)N/N=C\c1cn(-c2ccccc2)nc1-c1ccccc1	·	·	-4	·	·
COc1cc(C(=O)NCC(=O)N/N=C/c2cccc(OC(=O)c3ccco3)c2)cc(OC)c1OC	-1	12	·	39*	-1
C=CCn1c(O)c(N=Nc2c(C)n(C)n(-c3ccccc3)c2=O)c(=O)[nH]c1=S	-1	-96	33	-4	-1
O=C(COc1coc(CN2CCN(c3ccccc3)CC2)cc1=O)Nc1ccc(F)cc1	0	-5	46*	-1	8
CC(=NNC(=S)NCCc1ccccc1)c1ccc(Cl)cc1	·	·	5	·	·
CCc1ccc(Nc2n[n+](-c3ccccc3)c(-c3ccc(SC)cc3)s2)cc1	-3	-13	66*	3	98
CCCN1CCCc2cc(CCNS(C)(=O)=O)ccc21	·	·	70*	·	·
SMILES	Mtb UGM inh	Rv3671c inh	SSB-PriA inh	RecA splice inh	Mtb betalactam
Oc1c(Cl)cc(Cl)cc1C=Nc1nccs1	·	·	56*	·	·
CCCCn1c(=O)[nH]c2nc3cc(N)ccc3nc2c1=O	33*	9	-17	·	-5
Cc1ccc(-c2nc(-c3ccccc3)no2)cc1	1	-1	0	-3	0
Cc1ccc(-n2c(Cc3cccn3C)nnc2SCC(=O)Nc2ccc3c(c2)OCCO3)cc1	·	·	16	·	·
C#CCOCCOCCOCCNc1nc(N2CCOCC2)nc(N2CCN(C(=O)[C@H](Cc3cc4ccccc4[nH]3)n3cc([C@@H](N)C(C)CC)nn3)CC2)n1 (stereo partly specified)	-1	7	1	-4	-10
CCN1c2ccccc2N(C)C1(C)c1ccccc1 (stereo unspecified)	2	-24	36	·	100
O=C(CSc1nnc(Cc2cccs2)n1-c1ccccc1)Nc1ccc2c(c1)OCCO2	4	-3	10	1	27
S=c1[nH]nc(-c2ccccn2)n1N=Cc1cccs1	·	·	58*	·	·
CS(=O)(=O)c1ccc(CCC(=O)N2CC[C@H](n3ccnn3)C2)cc1	·	·	-11	·	·
CC(C)(C)N=C1NN=C(c2cc3ccccc3o2)CS1	1	8	42*	1	4
